Consider 24 compounds from publication PMC4336329 (PLoS ONE, 2015).

Among all 310,000 compounds or so, about 14,000 (4.5%) showed an effect of 50% or more. The effect is printed as a negative number. Only a selection was taken, and strong results are over-represented in it overall.
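Note: peak tail current of the secondary pulse compared with the same well before compound.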

In this experiment the target is human ether-à-go-go-related gene (hERG) potassium channel (human, UniProt Q12809). As to the kind of experiment: primary screen, population patch clamp on CHO cells stably expressing hERG; higher = less effect of the substance.
human ether-à-go-go-related gene (hERG) potassium channel, sequence (Q12809 whole entry, looked up): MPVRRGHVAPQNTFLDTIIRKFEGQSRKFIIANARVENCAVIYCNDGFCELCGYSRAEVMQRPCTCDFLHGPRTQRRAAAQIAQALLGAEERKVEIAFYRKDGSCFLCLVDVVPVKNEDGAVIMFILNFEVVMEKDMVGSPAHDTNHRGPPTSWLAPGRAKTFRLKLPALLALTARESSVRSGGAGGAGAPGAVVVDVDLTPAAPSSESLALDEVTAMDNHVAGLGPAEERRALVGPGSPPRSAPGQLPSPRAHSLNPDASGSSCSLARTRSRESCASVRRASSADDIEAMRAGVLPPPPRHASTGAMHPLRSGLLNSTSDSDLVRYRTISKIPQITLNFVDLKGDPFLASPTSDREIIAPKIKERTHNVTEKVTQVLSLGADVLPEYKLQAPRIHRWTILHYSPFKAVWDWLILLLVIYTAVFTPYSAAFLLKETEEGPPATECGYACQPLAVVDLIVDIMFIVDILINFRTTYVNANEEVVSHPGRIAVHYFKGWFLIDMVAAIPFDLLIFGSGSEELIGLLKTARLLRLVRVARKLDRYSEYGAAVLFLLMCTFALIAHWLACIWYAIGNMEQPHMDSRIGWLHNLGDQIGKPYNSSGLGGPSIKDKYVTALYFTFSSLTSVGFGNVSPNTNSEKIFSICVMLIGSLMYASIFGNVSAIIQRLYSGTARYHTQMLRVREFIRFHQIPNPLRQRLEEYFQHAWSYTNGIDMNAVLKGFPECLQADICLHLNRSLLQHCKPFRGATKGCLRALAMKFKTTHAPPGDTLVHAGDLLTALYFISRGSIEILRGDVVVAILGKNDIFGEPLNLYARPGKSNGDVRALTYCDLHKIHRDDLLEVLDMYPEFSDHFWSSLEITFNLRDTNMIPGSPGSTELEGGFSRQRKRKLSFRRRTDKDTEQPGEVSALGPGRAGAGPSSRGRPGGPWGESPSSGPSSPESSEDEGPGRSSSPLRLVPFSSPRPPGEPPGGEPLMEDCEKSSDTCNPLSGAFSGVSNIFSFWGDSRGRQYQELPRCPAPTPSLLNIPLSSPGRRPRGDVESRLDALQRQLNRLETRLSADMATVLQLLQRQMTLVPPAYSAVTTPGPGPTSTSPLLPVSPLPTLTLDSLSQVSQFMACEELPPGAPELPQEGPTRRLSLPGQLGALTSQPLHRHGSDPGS
As to `O=C(Cn1c(=S)[nH]c2ccccc2c1=O)NCCc1ccccc1`, the “hERG current change (%, negative = inhibition) at 10uM” value is 16%.
`COc1cc(C)c(CN2CCC(n3nccc3NC(=O)C3CCOC3)CC2)cc1C` (stereo not drawn): the “hERG current change (%, negative = inhibition) at 10uM” value is reported as -18.2%.
Regarding `CCn1ncc(/C=C2/SC(=S)NC2=O)c1C`, the “hERG current change (%, negative = inhibition) at 10uM” value was found to be 23.6%.
Under `CCn1c(SCC(=O)NC2CCCC2)nnc1-c1ccco1` stands 14.8%.
In the case of `COc1cc2ncnc(NCc3ccc(F)cc3)c2cc1OC`, the “hERG current change (%, negative = inhibition) at 10uM” value is listed as -52.5%.
`CCOC(=O)c1cc(C#N)c(N2CCCC2)nc1-c1ccccc1`: the “hERG current change (%, negative = inhibition) at 10uM” value is recorded as -7.5%.
For the compound `Cc1nn(CC#N)c(=O)n1-c1ccccc1`, the “hERG current change (%, negative = inhibition) at 10uM” value is listed as 8.38%.
For the compound `Clc1ccccc1Cn1c(/C=C/c2ccco2)nc2ccccc21`, the “hERG current change (%, negative = inhibition) at 10uM” value turned out to be 13.5%.
`Cc1ccc(-n2cc(CNCCCn3ccnc3C)c(-c3ccc(F)cc3)n2)cc1`: the “hERG current change (%, negative = inhibition) at 10uM” value is given as -71.7%.
Turning to `Cc1ccc2nc(CCl)[n+]([O-])c(-c3ccccc3)c2c1`, the “hERG current change (%, negative = inhibition) at 10uM” value worked out at 1.16%.
Take `Cc1cc(OCc2nc3ccccc3s2)ccc1N`: the “hERG current change (%, negative = inhibition) at 10uM” value was found to be -1.17%.
With `COc1ccc(Nc2nc(N)nc(CN3CCN(c4ccccn4)CC3)n2)cc1`, the “hERG current change (%, negative = inhibition) at 10uM” value is on record as -65.1%.
On to `O=C(O)c1ccccc1C(=O)NCc1cccnc1`, for which the “hERG current change (%, negative = inhibition) at 10uM” value was -32.8%.
On to `C=CCn1c(SCC(=O)NC2CCCC2)nc2c([nH]c3ccccc32)c1=O`, for which the “hERG current change (%, negative = inhibition) at 10uM” value was -40.8%.
For `CCOC(=O)C1CCN(C(=O)CN(c2ccc3c(c2)OCCO3)S(C)(=O)=O)CC1`, the “hERG current change (%, negative = inhibition) at 10uM” value is -4.03%.
Consider `COc1ccc(CN2CCC(C(=O)c3ccc(F)cc3)CC2)cc1`, for which the “hERG current change (%, negative = inhibition) at 10uM” value was -78.4%.
With `Cc1cccc(OCC(=O)N2CCN(C(=O)c3ccco3)CC2)c1`, the “hERG current change (%, negative = inhibition) at 10uM” value is on record as -6.95%.
Turning to `COc1ccccc1NS(=O)(=O)c1ccc(C(=O)NCC(c2ccccc2OC)N(C)C)cc1` (stereo not drawn), the “hERG current change (%, negative = inhibition) at 10uM” value is listed as -0.121%.
With `CCCc1cc(=O)oc2c(C)c(OCC(=O)NCCCn3ccnc3)ccc12`, the “hERG current change (%, negative = inhibition) at 10uM” value was -75.3%.
To `CN1[C@@H]2CC[C@H]1CC(OC(=O)c1c[nH]c3ccccc13)C2.Cl` (stereo partly drawn) belongs -48.1%; to `COC(=O)c1sccc1Oc1ccc(F)cc1[N+](=O)[O-]`, 1.74%.
Turning to `Cn1c(CN2CCCCC2)nc2cc([N+](=O)[O-])ccc21`, the “hERG current change (%, negative = inhibition) at 10uM” value is recorded as -0.791%.
With `Cl.N=c1sccn1CC(=O)Nc1ccccc1-c1ccccc1`, the “hERG current change (%, negative = inhibition) at 10uM” value was -2.05%.
In the case of `O=C1CC(N2CCCCC2)C(=O)N1c1ccccc1` (stereo not drawn), the “hERG current change (%, negative = inhibition) at 10uM” value was -3.42%.
